This is a sample that favours compounds with a hit; in the whole collection about 0.97% have one here.
UGM FP inh: M. tuberculosis UGM enzyme inhibitors, primary screen, biochemical, fluorescence polarization, single point. AID 504406, 2011. inhibition, % at 10 µM. hit rate 0.06% among 320,000. purified UGM, fluorescence polarization probe displacement. UDP-galactopyranose mutase (Mycobacterium tuberculosis (strain ATCC 25618 / H37Rv)), …; in the data active = inhibition above about 10%, passing the limit was not always enough
TcdB inh: TcdB glycohydrolase inhibitors, primary screen, biochemical, single point, plate reader. TcdB glycohydrolase enzymatic assay. inhibition, % at 9.99 µM. Toxin B (Clostridioides difficile), P18177. hit rate 0.24% among 350,000; in the data active = inhibition above about 10%
RecA intein inh: Mtb RecA intein splicing inhibitors, primary screen, biochemical, fluorescence, HTS. Protein RecA (Mycobacterium tuberculosis (strain ATCC 25618 / H37Rv)), P9WHJ3. cell-free RecA intein splicing. inhibition, % (test concentration not listed). hit rate 0.75% among 290,000. AID 2221, 2009; in the data active = inhibition above about 30%
Rv3671c inh: Rv3671c serine protease inhibitors, primary screen, biochemical, fluorescence polarization, M. tuberculosis H37Rv; inhibition, % at 5.96 µM; hit rate 0.048% among 320,000; in the data active = inhibition above about 38%;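 also: extracellular domain of Rv3671c used as enzyme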
Target sequence (P9WHR9 whole entry, looked up, the tested form may be a part): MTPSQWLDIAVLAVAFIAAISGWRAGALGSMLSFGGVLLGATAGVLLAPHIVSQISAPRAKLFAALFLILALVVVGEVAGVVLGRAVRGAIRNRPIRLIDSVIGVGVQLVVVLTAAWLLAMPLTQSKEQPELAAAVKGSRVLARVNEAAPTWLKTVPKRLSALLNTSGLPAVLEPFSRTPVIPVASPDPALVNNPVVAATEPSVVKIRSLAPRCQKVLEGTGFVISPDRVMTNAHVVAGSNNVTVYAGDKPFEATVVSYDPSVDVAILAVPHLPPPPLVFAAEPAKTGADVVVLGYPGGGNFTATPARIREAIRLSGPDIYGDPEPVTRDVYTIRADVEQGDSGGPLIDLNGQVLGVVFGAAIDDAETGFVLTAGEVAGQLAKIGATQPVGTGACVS
Mtb betalactam: beta-lactam sensitization of Mtb H37Rv, H37Rv. M. tuberculosis H37Rv growth with meropenem, percent inhibition. inhibition, % at 25 µM. hit rate 0.27% among 330,000; call rule not given here;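 also: growth measured after seven days incubation then overnight dye step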
MazF activator: activators of E. coli MazEF toxin-antitoxin RNase, primary screen, biochemical, fluorescence, uHTS. Endoribonuclease toxin MazF (Escherichia coli (strain K12)), P0AE70. FAM/BHQ RNA-DNA oligo cleavage fluorescence, 5 h. activation, % at 20 µM. hit rate 0.32% among 350,000; in the data active = activation above about 50%
Target sequence (P0AE70 whole entry, looked up): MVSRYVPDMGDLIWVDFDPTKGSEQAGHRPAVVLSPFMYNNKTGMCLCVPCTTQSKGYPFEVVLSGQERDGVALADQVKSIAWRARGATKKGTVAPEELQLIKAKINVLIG
Of the large screens only hits and unclear results are named; the others gave an inactive call.

C[C@H]1CN([C@@H](C)CO)C(=O)c2cccc(NC(=O)Nc3ccc4c(c3)OCO4)c2O[C@H]1CN(C)C	none (no result: UGM FP inh, RecA intein inh, Rv3671c inh, Mtb betalactam, MazF activator)
COc1ccc(-c2ccc([C@H]3[C@@H](C#N)N(C(=O)C4CC4)[C@H]3CO)cc2)cc1	none (no result: UGM FP inh, RecA intein inh, Rv3671c inh, Mtb betalactam, MazF activator)
Cc1cc2c(cc1S(=O)(=O)N(C)c1ccccc1)NC(=O)CO2	TcdB inh 21
COc1ccc(CN(C)C[C@@H]2Oc3ccc(NC(=O)C4CC4)cc3C(=O)N([C@@H](C)CO)C[C@H]2C)cc1	none (no result: UGM FP inh, RecA intein inh, Rv3671c inh, Mtb betalactam, MazF activator)
CN1/C(=C\C=C\C2=[N+](C)c3ccc4ccccc4c3C2(C)C)C(C)(C)c2ccccc21	Rv3671c inh 186.6 (no result: TcdB inh, RecA intein inh, MazF activator)
c1ccc(-c2nc(Sc3ncnc4c3cnn4-c3ccccc3)n[nH]2)cc1	RecA intein inh 31.8 (no result: TcdB inh, MazF activator)
Cc1noc(C)c1CSCC(=O)Oc1ccc(N(C)S(=O)(=O)c2ccccc2)cc1	RecA intein inh 38.1
CC(C)(C)c1[nH]nc2c1C(c1ccoc1)C(C#N)=C(N)O2 (configuration not stated)	RecA intein inh 56.4 (no result: TcdB inh)
O=C(N/N=C/c1ccc(OCc2ccccc2)cc1)c1ccncc1	none
CCOC(=O)/C=c1\s/c(=C\c2ccc3cc(OC)ccc3c2)c(=O)n1CC(=O)NCC1CCCO1 (configuration not stated)	MazF activator 170 (no result: TcdB inh)
C[C@H]1CN([C@@H](C)CO)C(=O)c2cc(NC(=O)CCC(F)(F)F)ccc2O[C@@H]1CN(C)C	none (no result: UGM FP inh, RecA intein inh, Rv3671c inh, Mtb betalactam, MazF activator)
c1coc(-c2nc3c4ccccc4ccn3c2Cc2ccsc2)c1	none (no result: UGM FP inh, RecA intein inh, Rv3671c inh, Mtb betalactam, MazF activator)
COC(=O)Cc1c(C)[nH]n(-c2cc(Cl)cc(Cl)c2)c1=O	RecA intein inh 40.3
O=C(C[C@@H]1CC[C@H]2[C@@H](COC[C@H](O)CN2C(=O)Nc2cc(Cl)cc(Cl)c2)O1)NCC1CC1	none (no result: UGM FP inh, RecA intein inh, Rv3671c inh, Mtb betalactam, MazF activator)
CC(C)Cn1c(SC(C)C(=O)Nc2ccc(N3CCOCC3)cc2)nc2ccccc21 (configuration not stated)	none
CCN(CC)c1ccc2cc(S(=O)(=O)c3ccc(Cl)cc3)c(=O)oc2c1	UGM FP inh 20 (no result: RecA intein inh)
COc1cc([N+](=O)[O-])ccc1-c1ccc(/C=N\n2cnnc2)o1	MazF activator 153.8 (no result: Rv3671c inh)
C[C@@H]1CN([C@H](C)CO)C(=O)c2cccc(NC(=O)C3CCOCC3)c2O[C@H]1CN(C)Cc1ccc(C(=O)O)cc1	none (no result: UGM FP inh, RecA intein inh, Rv3671c inh, Mtb betalactam, MazF activator)
CCS(=O)(=O)c1ccc2oc(Nc3ccc(C(C)(C)C)cc3)nc2c1	TcdB inh 12.2
Cc1ccc(NC(=O)COc2cccc(/C=C3\SC(=S)N(CCC(=O)O)C3=O)c2)cc1Cl	RecA intein inh 30.6
O=C(NCCc1ccccc1)c1nc2ncccn2n1	none (no result: TcdB inh)
CN=CC1=C(O)c2ccccc2C1=O	none (no result: TcdB inh)
COc1ccc(-c2c[nH]c(=O)[nH]c2=O)cc1OC	none
C[C@@H]1CCCCO[C@H](CN(C)C(=O)C2CCCCC2)[C@@H](C)CN([C@H](C)CO)C(=O)c2cc(NC(=O)Nc3ccccc3)ccc2O1	none (no result: UGM FP inh, RecA intein inh, Rv3671c inh, Mtb betalactam, MazF activator)
Cc1ccc2cc3c(N)c(C(=O)Nc4c(C)[nH]c(=O)[nH]c4=O)sc3nc2c1	MazF activator 205 (no result: TcdB inh)
O=C(CSc1nnc(NC(=O)c2c(F)cccc2F)s1)Nc1ccc(F)cc1	MazF activator 179
Cc1cc(-c2ccco2)c(C#N)c2nc3ccccc3n12	MazF activator active (no result: TcdB inh)
COc1ccc(CNC(=O)C[C@H]2C[C@@H]3c4cc(NC(=O)CN(C)C)ccc4O[C@@H]3[C@@H](CO)O2)cc1	none (no result: UGM FP inh, RecA intein inh, Rv3671c inh, Mtb betalactam, MazF activator)
COc1ccc(-n2c(C)ccc2-c2ccccc2)cn1	UGM FP inh 57.6
CC[n+]1c(/C=C/N(C)c2ccccc2)n(-c2ccccc2)c2ccc(-c3nc4ccccc4s3)cc21	MazF activator 68 (no result: TcdB inh)
COc1ccccc1NC(=O)CSc1nc2nc(C)cc(C)c2c(=O)[nH]1	MazF activator 51.0 (no result: TcdB inh)
COc1ccc(Nc2nc(-c3cc4cccc(OC)c4oc3=O)cs2)cc1	none
Cc1cc(C(N)=O)c2ccccc2n1	none (no result: TcdB inh)
Oc1cc(O)cc(/C=C/c2ccc(O)c(O)c2)c1	TcdB inh 10.3, MazF activator 117.9 (no result: RecA intein inh)
Cc1ccc(-n2nc(C)c3c2OC(N)=C(C#N)C3c2ccoc2)cc1 (configuration not stated)	RecA intein inh 71.1 (no result: TcdB inh)
Cc1ccsc1C1C(C#N)=C(N)Oc2n[nH]c(C)c21 (configuration not stated)	none
Cc1nn(CCc2nn[nH]n2)c2nc(-c3ccc(C4CCCCC4)cc3)cc(C(F)(F)F)c12	RecA intein inh 34.3 (no result: Mtb betalactam)
C=C1C(=O)O[C@@H]2C[C@@H](C)[C@@H]3C=CC(=O)[C@@]3(C)[C@@H](OC(=O)CC(=O)O[C@H]3[C@@H]4C(=C)C(=O)O[C@@H]4C[C@@H](C)[C@@H]4C=CC(=O)[C@]43C)[C@H]12	RecA intein inh 33
CC(C)CC(=O)/C(=C\c1ccc(Cl)cc1Cl)n1cncn1	RecA intein inh 44 (no result: UGM FP inh, TcdB inh, Rv3671c inh, Mtb betalactam)
CC(C)(C)c1[nH]nc2c1C(c1ccsc1)C(C#N)=C(N)O2 (configuration not stated)	none
Cc1ccc(-c2ccc3c(c2)O[C@H](CN(C)Cc2ccccn2)[C@H](C)CN([C@@H](C)CO)S3(=O)=O)cc1	none (no result: UGM FP inh, RecA intein inh, Rv3671c inh, Mtb betalactam, MazF activator)
O=C(Cc1ccccn1)c1ccc(Cl)cc1	none
O=C(Nc1ccc(N2CCOCC2)c(Cl)c1)c1ccc(F)cc1	TcdB inh 17
COc1ccc(NC(=O)Cn2cnc3sc(C)c(S(=O)(=O)N4CCOCC4)c3c2=O)c(OC)c1	TcdB inh 15
O=C(O)c1cccnc1SCc1ccccc1Cl	TcdB inh 11.2
Cc1cc(C2C(C#N)=C(N)OC3=C2C(=O)CCC3)c(C)s1 (configuration not stated)	none (no result: TcdB inh)
C[N+]1(CCCCSc2ccc(O)cc2)CCCCC1	TcdB inh 22
COC(=O)CSc1cc([N+](=O)[O-])cc2c1c(C1OCCO1)nn2-c1ccccc1	MazF activator 114 (no result: TcdB inh)
CC(=O)Nc1ccc2c(c1)C(=O)N(C)[C@@H]1CC[C@@H](CC(=O)Nc3cn(C)nc3C)O[C@@H]1CO2	none (no result: UGM FP inh, RecA intein inh, Rv3671c inh, Mtb betalactam, MazF activator)
C[C@@H]1CCCCO[C@H](CN(C)C(=O)CCCN(C)C)[C@H](C)CN([C@@H](C)CO)C(=O)c2cc(NC(=O)Nc3cccc4ccccc34)ccc2O1	none (no result: UGM FP inh, RecA intein inh, Rv3671c inh, Mtb betalactam, MazF activator)
CCOc1cc(/C=C2\C(=N)N3N=C(N4CCCCC4)SC3=NC2=O)ccc1OC(=O)c1ccco1	RecA intein inh 34.5
C[C@@H]1CN([C@@H](C)CO)S(=O)(=O)c2ccc(C#CC3CC3)cc2O[C@H]1CN(C)Cc1ccncc1	none (no result: UGM FP inh, RecA intein inh, Rv3671c inh, Mtb betalactam, MazF activator)
O=C(O)c1cccnc1Sc1ccccc1Cl	none (no result: UGM FP inh)
COCCNC(=O)C[C@H]1C[C@H]2c3cc(NC(=O)Nc4ccc(C(F)(F)F)cc4)ccc3O[C@H]2[C@H](CO)O1	none (no result: UGM FP inh, RecA intein inh, Rv3671c inh, Mtb betalactam, MazF activator)
